Screening data (PubChem)
A selection: hits, their analogues and other compounds. The true share with any hit is near 0.47%.
AID inh: activation induced cytidine deaminase inhibition; Q9GZX7; AID deamination FRET fluorescence, UDG-coupled, 4 h; Potency, µM (top dose mostly 115 µM), actives largely listed as inhibitors; 91,000 tested, 0.32% active; note: nearly all actives have a fitted effect of over 25% in size
Target sequence (Q9GZX7 whole entry, looked up): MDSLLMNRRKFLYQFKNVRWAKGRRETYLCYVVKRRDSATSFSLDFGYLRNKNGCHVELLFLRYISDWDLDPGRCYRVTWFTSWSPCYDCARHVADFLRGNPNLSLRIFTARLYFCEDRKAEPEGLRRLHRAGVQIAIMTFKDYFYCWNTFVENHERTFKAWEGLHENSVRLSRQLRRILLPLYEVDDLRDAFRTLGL
UDG counter: counter-screen for AID inhibitors: uracil-DNA glycosylase inhibition | FRET deamination/UDG coupled assay, UDG read, 4 h | Potency, µM (series often up to 115 µM), actives largely listed as inhibitors | 91,000 tested, 0.14% active; note: nearly all actives have a fitted effect of over 65% in size
A number is an active result; i = inactive; ? = inconclusive; ! = a repeat was not active. Calls come from the whole dose curve; as a rule, active = well fitted curve in the direction sought with a large enough effect; inconclusive = small, poorly fitted or top-dose-only effect, or another doubt; inactive = no such curve, though single readings can be large; an effect the other way counts as inactive or inconclusive.

SMILES	AID inh	UDG counter
O=C(C1CC1)N(Cc1ccc2c(c1)CN(S(=O)(=O)c1cc(F)cc(F)c1)CCO2)c1ccccc1	i	i
CCc1nn2c(=O)cc(COC(=O)c3ccc(NC(=O)C4CCCCC4)cc3)nc2s1	i	i
Cn1ccnc1CN(C(=O)c1ccc(F)c(C(F)(F)F)c1)C1CC1	i	i
CSc1ccc(CC2C(=O)Nc3ccccc32)cc1 (centres undefined)	i	i
Cc1ccc(OCCn2c(C3CC(=O)N(Cc4ccc(F)cc4)C3)nc3ccccc32)c(C)c1 (centres undefined)	35µM	?
CCOC(=O)c1c(C)oc2nc(C)nc(NC(C)c3ccccc3)c12 (centres undefined)	79.4µM	i
COc1ccc(-n2c(Cc3ccccc3)nnc2SCc2nc(-c3ccccc3C)no2)cc1	32µM	i
CSc1ccc(C2CC(C)=NN2c2nc(-c3ccccc3)cs2)cc1 (centres undefined)	i	i
COc1ccc(Nc2ncc3c(n2)CCN(Cc2cc(Br)cs2)C3)c(OC)c1	?	89µM
CCOc1ccc(-n2c(C)nc3cc(C(=O)NCc4ccc(C)cc4)ccc32)cc1	32µM	i
COc1ccccc1/C=N\O	i	i
CCCN(CCC)CC(O)Cn1cc(/C=C/C(=O)c2ccc(OCC)cc2)c2ccccc21 (centres undefined)	35µM	i
Nc1nc(Nc2cccc(Cl)c2)sc1C(=O)c1ccc(F)cc1	i	i
CC(=O)C[C@](N)(c1ccc(C)cc1)C(F)(F)F	i	i
CC(=O)c1c(Cc2ccccc2)sc(C#N)c1C	i	i
COc1ccc(Nc2ncc3c(n2)CCN(Cc2ccc(Br)s2)C3)c(OC)c1	i	i
CCOc1ccc(-c2noc(CSc3nnc(-c4ccccc4)n3-c3ccccc3)n2)cc1	i	i
O=C(CCn1nc(-c2ccc(Cl)cc2)c2ccccc2c1=O)N1CCCC1	i	i
CSc1cccc(Nc2cc(C(=O)NCCCN(Cc3ccccc3)C(C)C)c3ccccc3n2)c1	i	i
COc1ccccc1CN1CCC(CNC(=O)c2cnn(-c3ccc(Cl)cc3)c2C2CCN(C(=O)OC(C)(C)C)CC2)CC1	44.7µM	?
Cc1ccc(C)c(-c2csc(Nc3ccc(S(=O)(=O)Nc4nc(C)cc(C)n4)cc3)n2)c1	?	89.1µM
COc1ccc(OC)c(CNC(=O)c2cc(-c3ccc(Cl)s3)nc3ccccc23)c1	i	i
COc1ccc(CCNC(=O)c2ccc3nc(CCc4ccccc4)oc3c2)cc1OC	i	i
CC1CCN(c2nn3c(=O)c(C(=O)NC(C)C)cnc3s2)CC1	i	i
O=c1n(Cc2cccc(F)c2)c2ccccc2c2nc(-c3ccccc3)nn12	i	i
SMILES	AID inh	UDG counter
COc1ccc(NC(=O)c2sc3nc(C)c(C(=O)Nc4ccc(Cl)cc4)c(-c4ccc(Br)cc4)c3c2N)cc1	?	i
Cc1cc(OC(C)C(=O)N(Cc2ccco2)Cc2ccccc2F)cc(C)c1Cl (centres undefined)	?	i
COc1cccc(NC(=O)Nc2ccc3nc(N4CCOCC4)cc(C)c3c2)c1	i	i
CC1CCN(c2nc3c(S(=O)(=O)c4ccccc4)nnn3c3ccc(Cl)cc23)CC1	?	i
Cc1ccc(C(=O)Nc2ccc(S(=O)(=O)O)c3cc(S(=O)(=O)O)cc(S(=O)(=O)O)c23)cc1NC(=O)c1cccc(NC(=O)Nc2cccc(C(=O)Nc3cc(C(=O)Nc4ccc(S(=O)(=O)O)c5cc(S(=O)(=O)O)cc(S(=O)(=O)O)c45)ccc3C)c2)c1	7.1µM	i
CCc1ccc(Nc2nc3ccccc3nc2NS(=O)(=O)c2ccccc2)cc1	28.2µM!	i
Cc1ccc(C2CCN(C(=O)c3cnn(-c4cccc(Cl)c4)c3C3CCN(C(=O)OC(C)(C)C)CC3)C2)cc1 (centres undefined)	?	i
CCCCCOc1ccccc1CN1C(=O)C(=O)c2cc(C)ccc21	28.2µM	i
Cn1c(=O)c2c(nc(Cl)n2Cc2ccc(C#N)cc2)n(C)c1=O	i	i
Cc1ccccc1N1C(=O)c2cc(-c3ccco3)nn2CC1(C)C(=O)NC1CCCCC1 (centres undefined)	i	i
Cc1cc(N(CCO)Cc2ccccc2)n2nc(-c3ccc(C(C)(C)C)cc3)nc2n1	i	i
COc1ccc(-c2csc(N3N=C(C)CC3c3cc(OC)c(OC)c(OC)c3)n2)cc1 (centres undefined)	?	89µM
O=C(C1CC1)N(Cc1ccc2c(c1)CN(S(=O)(=O)c1ccc(F)c(F)c1)CCO2)c1ccccc1	?	89µM
Cc1cc(-c2nn3c(-c4ccccn4)nnc3s2)c2ccccc2n1	i	i
COc1ccc(S(=O)(=O)Oc2ccc3c(c2)O/C(=C\c2ccccc2C)C3=O)cc1	i	i
CC(C)CN(CC(C)C)CC(O)Cn1cc(/C=C/C(=O)c2ccccc2)c2ccccc21 (centres undefined)	?	i
NCC(O)c1ccc(O)c(O)c1 (centres undefined)	i	i
COc1ccc(Cl)cc1NC(=O)C1CCN(c2nccnc2Oc2ccccc2C)CC1	i	89.1µM
Cc1cc(C)cc(OCC(=O)N(Cc2cccs2)c2ccc(Cl)cc2)c1	22.4µM	i
